# From PubChem
# Rows were chosen to be rich in hits. Some 18% of all compounds tested hit in one or more screens of this group.
# CtBP-E1A blk = inhibitors of CtBP/E1A interaction. AlphaScreen GST-E1A/His-CtBP binding, 1536-well; hits give low values. activity change, % (concentration not given with the values). 0.49% of 340,000 active; in the data active means activity change below about -65%; inconclusive means mostly about -30% to -63%
#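 Steps: dispense buffer (Tris pH 8.0, NaCl 300 mM, TCEP 1 mM, BSA, Tween 20); add 5X protein mix (GST-E1A, His-CtBP, 125 nM each); pin 23 nL compound; 2 h at 37 °C, dark; add 5X beads (50 ug/mL); 1 h; read.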
# DT40 TDP1 no CPT = qHTS for Inhibitors of human tyrosyl-DNA phosphodiesterase 1 (TDP1): qHTS in cells in absence of CPT; DT40 Tdp1-/- hTDP1 cells, no CPT, ATP luminescence, 48 h; Potency, µM (titrated, usually from 46.2 µM), for the others: at the top dose activity change, negative = growth inhibition, most hits filed as inhibitors; 15% of 420,000 active; further: potency means the concentration at half of the fitted maximal effect; nearly all actives have a fitted effect of over 55% in size
#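 Chicken DT40 Tdp1-/- cells stably complemented with human TDP1 were seeded at 400 cells/well with DMSO in place of 20 nM camptothecin. After compound pinning, cells grew at least 48 hr at 37 °C; viability read by CellTiter-Glo luminescence.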
# IL-1B inflam inh = inflammasome signaling inhibition, IL-1 beta readout | THP-1 LPS/ATP IL-1B secretion, AlphaLISA, 16 h; hits give low values | activity change, % at 57.5 µM | 4.7% of 360,000 active | AID 743279; in the data active means activity change below about -50%; inconclusive means mostly about -30% to -49%
#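 THP-1 cells pretreated 1 hr with compounds (up to 57.5 uM final), then stimulated with LPS (250 ng/mL final) plus ATP (1.25 mM final); secreted IL-1B measured by AlphaLISA after 16 hr, decreased signal indicating inhibition.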
# TDP1 inh = TDP1 (human) enzyme inhibition; Q9NUW8; recombinant TDP1, AlphaScreen DNA substrate cleavage; Potency, µM (top dose mostly 130 µM), for inactives: at the top dose activity change, negative = inhibition, actives largely listed as inhibitors; 0.28% of 350,000 active; further: potency means the concentration at half of the fitted maximal effect; nearly all actives have a fitted effect of over 40% in size
#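 Recombinant E. coli-expressed Tdp1 (1 nM) preincubated with compound 15 min at RT, then 5'-biotin/3'-phosphotyrosine-FITC DNA substrate (15 nM) added for 5 min. AlphaScreen beads (10 ug/ml) added, 10 min RT; tyrosine-FITC cleavage read as signal loss.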
# TDP1 cell CPT = growth inhibition of DT40 Tdp1-/-;hTDP1 cells with camptothecin (screen for TDP1 inhibitors). chicken DT40 Tdp1-/-;hTDP1 cells + 20 nM CPT, ATP luminescence, 48 h. Potency, µM (doses to about 46.2 µM), for the others: at the top dose activity change, negative = growth inhibition, usual class: inhibitors. 12% of 420,000 active. AID 686979; further: potency means the concentration at half of the fitted maximal effect; nearly all actives have a fitted effect of over 55% in size
#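 Chicken DT40 Tdp1-/- cells complemented with human TDP1, 400 cells/well, exposed to compounds plus 20 nM camptothecin for at least 48 h at 37 C; viability read as ATP content by CellTiter-Glo luminescence.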
# Six1-Eya2 inh = inhibitors of human Six1/Eya2 interaction | 0.56% of 360,000 active | AID 651725 | AlphaScreen GST-Six1/His-Eya2 binding, biochemical; hits give low values | activity change, % (no concentration beside the values); in the data active means activity change below about -65%; inconclusive means mostly about -30% to -63%
#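 Six1/Eya2 binding was read as AlphaScreen signal after compounds were pinned into GST-Six1 plus His-tagged Eya2 (5X stock 250/500 nM) in pH 8.0 Tris/NaCl/TCEP buffer, beads added, then incubated 1 h, 37 C, dark.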
# * hit, by the source's call; ? = inconclusive; / = no result given; [ ] = another dose, or the depositor's remark. Unless noted, the call rests on the fitted dose curve; in most records, active means well fitted curve in the direction sought with a large enough effect; inconclusive means small, poorly fitted or top-dose-only effect, or another doubt; inactive means no such curve, though single readings can be large; an effect the other way counts as inactive or inconclusive. On the % scale 0 is the no-effect control and ±100 the full control effect.
SMILES,CtBP-E1A blk,DT40 TDP1 no CPT,IL-1B inflam inh,TDP1 inh,TDP1 cell CPT,Six1-Eya2 inh
Cc1c(O)ccc2c(CN3CCN(C/C=C/c4ccccc4)CC3)cc(=O)oc12,-25,?,-77*,/,?,-14
COCC(=O)N1CCC2(CC1)CCN(C(=O)Nc1ccc(OC)cc1)CC2,/,-8%,/,/,3%,/
Cc1ccc2c(c1C)NC(=O)C21N2CCCC2C(C(=O)c2ccc3ccccc3c2)C12C(=O)Nc1ccccc12 (centres undefined),/,12µM*,?,-2%,23µM*,-18
CCOc1ccccc1OCCCC(=O)N1CCN(S(=O)(=O)c2cc(F)ccc2F)CC1,-3,?,-23,/,?,2
COc1ccc(N(C(=O)c2snc(C(N)=O)c2N)C(C(=O)NC2CCCC2)c2cccs2)c(OC)c1 (centres undefined),-22,21µM*,0,5%[0.0935 µM],?,-4
O=C(c1cccc(F)c1)N1CCC2(CC1)CCN(C(c1ccccc1)c1ccccc1)CC2,/,23µM*,/,/,15µM*,/
CCOc1ccc(N(C)S(=O)(=O)c2c(C(=O)N3CCC(C)CC3)c(C)n(C)c2C)cc1,/,?,/,9%,?,/
O=C(NCc1cccc(Cl)c1)c1cnc(N2CCCCC2)c2ccccc12,/,26µM*,/,-4%,16µM*,/
Cc1ccc(NC(=O)C2CCCN2C(=O)OCc2ccccc2)c(O)c1 (centres undefined),1,-9%,3,6%,-11%,-2
C/C(CC(=O)NCc1ccc(Cl)cc1)=N\NC(=O)c1ccccc1F,-16,8%,-27,1%,24%,-7
COc1cc(C(=O)NCC(c2ccc3c(c2)OCO3)N2CCOCC2)cc(OC)c1OC (centres undefined),/,?,/,5%,12µM*,/
COc1cccc(C2=CC(=O)CC(C)(C)C2)c1,7,?,13,0%,?,2
COc1ccccc1NS(=O)(=O)c1cccc(NC(=O)c2[nH]c(C)c(C(C)=O)c2C)c1,/,16µM*,-2,5%,?,-24
Cc1cc2nc3ccc(N(C)C)cc3nc2cc1N,-14,15µM*,?,/,?,?
COCOCCn1cc(CN2CCS(=O)(=O)N(Cc3ccc(-c4ccc(C)cc4)cc3)C(CC(C)C)C2=O)nn1 (centres undefined),0,?,-21,/,-64%,5
CCCCC(c1nnnn1CC1CCCO1)N1CCN(c2ccccc2)CC1 (centres undefined),/,9%,19,3%,-1%,3
COc1ccc(-c2noc(CN(C(=O)c3ccoc3C)C(C)C)n2)cc1,-1,?,-11,10%,-26%,-4
CC(C)NC(=O)c1onc(CSc2cccc3ccccc23)c1C(=O)O,4,1%,51,5%,-12%,-5
COc1ccccc1NC(=O)Nc1nc2ccc(S(N)(=O)=O)cc2s1,0,?,-18,/,?,8
C/C=C/c1ccc(OCc2cc(=O)n3cc(C)ccc3n2)c(OC)c1,3,18µM*,25,0%,?,6
Cc1nn(CC(=O)Nc2ccc3c(c2)nc(CCN2CCCCC2)n3C)c(=O)c2ccccc12,-7,?,-12,-5%,11µM*,-11
O=C(N/N=C/c1ccccc1)c1[nH]c2ccc(Br)cc2c1-c1ccccc1,8,1.2µM*,25,-1%,1.2µM*,7
COc1ccc(/C=C/C(=O)NCCCNC(=O)/C=C/c2ccc(OC)c(OC)c2)cc1OC,-2,-11%,-10,/,-1%,-24
O=C(CSc1nccn1-c1ccccc1)Nc1nc2ccccc2s1,/,?,/,8%,?,/
CC(O)(c1ccc(F)c(F)c1)c1nc(-c2cccc(F)c2)cs1 (centres undefined),11,?,20,/,?,15
SMILES,CtBP-E1A blk,DT40 TDP1 no CPT,IL-1B inflam inh,TDP1 inh,TDP1 cell CPT,Six1-Eya2 inh
O=C(COc1ccccc1C(=O)Nc1ccccc1)Nc1cccc(Cl)c1,/,18µM*,/,/,18µM*,/
Cn1c(CCN2CCCCC2)nc2cc(NC(=O)COc3ccc([N+](=O)[O-])cc3)ccc21,0,18µM*,?,3%,-29%,0
COc1ccccc1CCC(=O)Nc1ccc2c(c1)c(=O)n(C)n2Cc1cccc(C(F)(F)F)c1,2,?,-12,/,23µM*,0
CSCCC(NC(=O)c1ccc(Cl)cc1Cl)C(=O)N1CC(C)OC(C)C1 (centres undefined),/,-12%,-13,2%,-8%,12
COc1ccccc1N1CCN(C2CCCN(Cc3c(F)cccc3F)C2)CC1 (centres undefined),-1,-6%,10,/,-5%,-9
O=C1/C(=C\c2cc(Br)cc(Br)c2O)SC(=S)N1Cc1ccccc1,-9,15µM*,-9,/,13µM*,-6
CC(C)Cn1c(-c2cc([N+](=O)[O-])ccc2Cl)nc2c1c(=O)[nH]c(=O)n2Cc1ccccc1,-3,-19%,12,0%,6%,1
COc1ccc(CCNC(=O)CS(=O)(=O)c2cn(CC(=O)N3CCCC3)c3ccccc23)cc1OC,4,-3%,10,2%,0%,4
Fc1ccc(Nc2ncnc3ccccc23)cc1,7,-28%,-14,/,?,9
Cc1[nH]n(C(N)=S)c(=O)c1N=Nc1ccccc1C(F)(F)F,/,15µM*,-7,/,?,-8
COc1ccc(C(CNC(=S)NCc2ccccc2)N2CCCC2)cc1 (centres undefined),4,-29%,-72*,4%,1%,-1
CC(C)=CCc1c(O)ccc2c1OC(c1ccc(O)c(O)c1)CC2=O (centres undefined),2,13µM*,37,3%,10µM*,-18
O=C(O)c1ccccc1C(=O)N1CC=C(c2ccccc2)CC1,0,26µM*,21,3%,?,-1
Cc1ccc(-c2csc(NC(=O)CSc3nc4ccccc4c(=O)n3CCCN(C)C)n2)cc1,-8,15µM*,-97*,8%,10µM*,-14
O=c1cc(CO)oc(CN2CCCC2)c1O,7,-5%,11,-6%,2%,-2
O=C(Nc1ccc(F)cc1)c1ccc(S(=O)(=O)NCC2CCCO2)cc1 (centres undefined),5,13µM*,?,2%,18µM*,1
CC1CCCCN1Cc1ccc(-c2nnn(CC(=O)NC3CCCCC3)n2)cc1 (centres undefined),7,-23%,1,7%,-18%,9
C=CCNS(=O)(=O)c1cc2c3c(c1)CCN3C(=O)CC2,/,4%,8,1%,5%,2
